Laboratory results reported in the supplement of paper PMC13380429.
Values without a mark were called inactive.

System: Vero E6 infected with SARS-CoV-2
Assay: inhibition of SARS-CoV-2 cytopathic effect; higher = more antiviral protection, active = above 15
Conditions: 48 h

Row | SMILES | inhibition of SARS-CoV-2 cytopathic effect (1 nM) | inhibition of SARS-CoV-2 cytopathic effect (8.33 nM) | inhibition of SARS-CoV-2 cytopathic effect (100 nM) | inhibition of SARS-CoV-2 cytopathic effect (833.33 nM) | inhibition of SARS-CoV-2 cytopathic effect (10000 nM)
1 | CN[C@@H](C)CCC=C(C)C [isometheptene-mucate] | -0.09% | 2.18% | 0.64% | -1.17% | -0.16%
2 | O=[N+]([O-])c1ccc2c(c1)S(=O)(=O)C=C2 [stattic] | -2.62% | -2.1% | -5.02% | 5.41% | -2.07%
3 | CCCNC(C)C(=O)Nc1ccccc1C (stereo not given) [prilocaine] | 3.07% | -1.58% | -0.81% | 2.12% | 2%
4 | CC(OC(=O)NCC1(CC(=O)O)CCCCC1)OC(=O)C(C)C (stereo not given) [gabapentin-enacarbil] | -7.45% | -8.92% | -4.27% | -4.9% | -8.44%
5 | COc1cc([S+](C)[O-])ccc1-c1nc2cccnc2[nH]1 (stereo not given) [sulmazole] | -0.6% | 3.93% | 0.23% | -1.34% | -0.68%
6 | OC(c1cc(C(F)(F)F)nc2c(C(F)(F)F)cccc12)C1CCCCN1 (stereo not given) [mefloquine] | -1.64% | 0.59% | -0.03% | -3.31% | 73.3% (active)
7 | CNC(=O)c1cccc(-c2ccc3c(N4CCOC[C@@H]4C)nc(N4CCOC[C@@H]4C)nc3n2)c1 | 0.89% | -1.74% | -1.86% | 0.43% | -2.51%
8 | Cc1c(C(N)=O)cc([N+](=O)[O-])cc1[N+](=O)[O-] [dinitolmide] | -1.43% | 2.03% | 1.29% | -2.22% | -3.59%
9 | Cc1cc(CCC[C@H](CC(=O)NO)C(=O)N[C@H](C(=O)N[C@H](C)c2ccccc2)C(C)(C)C)ccc1-c1ccccc1 | -1.73% | -2.08% | -3.51% | -2.76% | -13%
10 | COc1ccc2[nH]c(C(=O)c3ccccc3)cc2c1 | 0.63% | 1.49% | 0.36% | 0.6% | 0.07%
11 | C[C@H]1C[C@H]2[C@@H]3CCC4=CC(=O)C=C[C@]4(C)[C@@]3(F)[C@@H](O)C[C@]2(C)[C@@]1(O)C(=O)CO [betamethasone] | 0.395% | -1.08% | 2.04% | 1.69% | -0.195%
12 | Cc1cc(CN)cc(C)c1NC(=O)c1ccc(-c2cc(Cl)ccc2Cl)o1 | -1.09% | 1.98% | 3.29% | -1.5% | 66.2% (active)
13 | Cc1nc(C)c(C)nc1C [chuanxiongzine] | 2.81% | 0.85% | 2.51% | 5.75% | 1.87%
14 | CC(=O)O[C@H]1C[C@@]2(C)[C@@H](C[C@@H](O)[C@H]3[C@@]4(C)CC[C@@H](O)[C@@H](C)[C@@H]4CC[C@@]32C)/C1=C(\CCC=C(C)C)C(=O)O [fusidic-acid] | -0.53% | 0.07% | -1.13% | -8.51% | -1.02%
15 | CCCOC(=O)c1ccc(O)cc1 [propyl 4-hydroxybenzoate] | -1.38% | -0.18% | -0.42% | 2.26% | -3.05%
16 | CC(C)n1c(/C=C/[C@@H](O)C[C@@H](O)CC(=O)O)c(-c2ccc(F)cc2)c2ccccc21 [fluvastatin] | -0.24% | -1.21% | 1.75% | -1.33% | 2.61%
17 | O=C(CN1C(=O)C2(CCCC2)NC[C@H]1c1cc(F)cc(F)c1)Nc1ccc2c(c1)C[C@@]1(C2)C(=O)Nc2ncccc21 | -6.85% | -7.92% | -8.42% | -6.83% | -2.55%
18 | COc1cccc([C@H](O)C2CCN(CCc3ccc(F)cc3)CC2)c1OC [volinanserin] | -1.28% | -0.6% | -3.32% | -1.38% | -2.28%
